The values that follow come from PubChem BioAssay (Tox21).

SMILES strings stand for the structures. Records with an inconclusive call do not appear. Calls of active or inactive are those of the source. The call rests on the fitted dose curve.
On the % scale 0 is the no-effect control and ±100 the full control effect; potency means the concentration at half of the fitted maximal effect.

This test is described as follows: qHTS assay to identify small molecule agonists of H2AX - cell viability counter screen (AID 1224847). Further: nearly all actives have a fitted effect of over 30% in size. On activity change, negative = cytotoxicity: top concentration of the series differs between compounds. To be noted: CHO-K1 viability, CellTiter-Glo luminescence, 3 h; series mostly up to 154 µM; activity change, negative = cytotoxicity: at the top concentration. Summed up:
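Compounds tested at 15 concentrations were incubated 3 hr at 37C with wild-type CHO-K1 cells; cellular ATP-based luminescence (CellTiter-Glo) indicated viability.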
Regarding `O=C(/C=C/c1ccc(O)c(O)c1)O[C@@H]1C[C@@](OC(=O)/C=C/c2ccc(O)c(O)c2)(C(=O)O)C[C@@H](O)[C@@H]1O`, the “activity change, negative = cytotoxicity” value is 6.27% [at 70.9 µM] (inactive).

In the case of `CC(C)(c1ccccc1)c1ccccc1`, the “activity change, negative = cytotoxicity” value was 7.04% (inactive).

As to `Cc1cccc(O)c1N`, the “activity change, negative = cytotoxicity” value is -8.79% (inactive).

On to `CC1(C)S[C@@H]2[C@H](NC(=O)C(c3ccccc3)S(=O)(=O)O)C(=O)N2[C@H]1C(=O)O` (stereo not given in full), for which the “activity change, negative = cytotoxicity” value is 4.8% [at 70.9 µM] (inactive).

Consider `CC[C@]1(O)C[C@H]2CN(CCc3c([nH]c4ccccc34)[C@@](C(=O)OC)(c3cc4c(cc3OC)N(C=O)[C@H]3[C@@](O)(C(=O)OC)[C@H](OC(C)=O)[C@]5(CC)C=CCN6CC[C@]43[C@@H]65)C2)C1`, for which the “activity change, negative = cytotoxicity” value was -3.2% [at 70.9 µM] (inactive).

As to `O=C(Cn1ccnc1[N+](=O)[O-])NCCO`, the “activity change, negative = cytotoxicity” value was -0.914% [at 70.9 µM] (inactive).

As to `CC1CC(C)C(=O)C1=O` (stereo not given), the “activity change, negative = cytotoxicity” value was 0.901% (inactive).

With `CC(=O)c1cc2ccccc2s1`, the “activity change, negative = cytotoxicity” value was 0.026% [at 70.9 µM] (inactive).

With `Clc1cc(Cl)nc(Cl)n1`, the “activity change, negative = cytotoxicity” value is -1.14% (inactive).

For the compound `Brc1cc(Br)c(Oc2cc(Br)c(Br)cc2Br)cc1Br`, the “activity change, negative = cytotoxicity” value was 1.06% [at 70.9 µM] (inactive).

In the case of `CCCCCC[C@@H](O)C/C=C\CCCCCCCC(=O)O`, the “activity change, negative = cytotoxicity” value is -3.83% (inactive).

On to `OC1(c2ccccc2)CCNCC1`, for which the “activity change, negative = cytotoxicity” value was 1.94% [at 70.9 µM] (inactive).

For the compound `CCOC(=O)c1ccc(O)c(O)c1`, the “activity change, negative = cytotoxicity” value is 9.96% [at 70.9 µM] (inactive).

For `CCC(C)(C)OC`, the “activity change, negative = cytotoxicity” value is 4.04% (inactive).

For the compound `Cc1ccccc1S`, the “activity change, negative = cytotoxicity” value was -3.4% [at 70.9 µM] (inactive).

Regarding `O=[N+]([O-])c1cc(C2CCCCC2)c(O)c([N+](=O)[O-])c1`, the Potency was 11.3 µM (active).

With `O=[N+]([O-])c1ccc(Nc2ccc(Nc3ccccc3)c(S(=O)(=O)O)c2)c([N+](=O)[O-])c1`, the “activity change, negative = cytotoxicity” value is -6.67% (inactive).

For `Clc1ccc(Nc2nnc(Cc3ccncc3)c3ccccc23)cc1`, the “activity change, negative = cytotoxicity” value is 11.6% [at 70.9 µM] (inactive).

Turning to `CCCCC(CC)CN` (stereo not given), the “activity change, negative = cytotoxicity” value was 3.27% (inactive).

Consider `OCCOCC#CCOCCO`, for which the “activity change, negative = cytotoxicity” value is 7.17% (inactive).

`CC(C)=CCC/C(C)=C/CC/C(C)=C/C(=O)OCC(=O)[C@@]1(O)CC[C@H]2[C@@H]3CCC4=CC(=O)C=C[C@]4(C)[C@H]3[C@@H](O)C[C@@]21C`: the “activity change, negative = cytotoxicity” value was 0.11% [at 70.9 µM] (inactive).

With `COc1ccccc1N1CCN(CC(O)COc2cccc3ccccc23)CC1` (stereo not given), the Potency was 49.2 µM (active).

Consider `COc1ccc(OC(=O)N(CC(=O)O)Cc2ccc(OCCc3nc(-c4ccccc4)oc3C)cc2)cc1`, for which the Potency was 27.7 µM (active).

In the case of `CC(C)=CCC1C(=O)N(c2ccccc2)N(c2ccccc2)C1=O`, the “activity change, negative = cytotoxicity” value is -0.248% [at 70.9 µM] (inactive).

`c1ccc2sc(SN(C3CCCCC3)C3CCCCC3)nc2c1`: the “activity change, negative = cytotoxicity” value is -13% (inactive).

Take `COc1ccccc1N1CCN(CCCCNC(=O)c2ccc(-c3ccc(C(C)=O)cc3)cc2)CC1`: the “activity change, negative = cytotoxicity” value was -12% [at 70.9 µM] (inactive).

As to `c1csc(SSc2cccs2)c1`, the “activity change, negative = cytotoxicity” value is -6.31% (inactive).

As for `CCC1NC(=O)c2cc(S(N)(=O)=O)c(Cl)cc2N1` (stereo not given), the “activity change, negative = cytotoxicity” value was -1.67% [at 70.9 µM] (inactive).

Turning to `CCOc1ccccc1O[C@H](c1ccccc1)[C@H]1CNCCO1`, the “activity change, negative = cytotoxicity” value is 2.14% [at 70.9 µM] (inactive).

Consider `COC(=O)CS`, for which the “activity change, negative = cytotoxicity” value is -7.61% (inactive).
